Results from PubChem BioAssay (Tox21).
Inconclusive results are not listed. Entries that show only a call come without a potency. Calls of active or inactive are those of the source. Unless noted, the call rests on the fitted dose curve; in most records, active means well fitted curve in the direction sought with a large enough effect in the repeat runs; inconclusive means weak or mixed curves; inactive means no such curve, though single readings can be large; an effect the other way counts as inactive or inconclusive.

Key:
[1] = target: Aryl hydrocarbon receptor (Homo sapiens) (UniProt P35869); experiment: qHTS assay to identify small molecule that activate the aryl hydrocarbon receptor (AhR) signaling pathway (AID 743085); further: nearly all actives have a fitted effect of over 15% in size; further: potency means the concentration at half of the fitted maximal effect;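 on activation: HG2L7.5c1 human HepG2 liver cells with stably integrated DRE-driven firefly reporter; series mostly up to about 70 µM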
Procedure, shortened: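 Reporter assay in engineered HepG2 line HG2L7.5c1, whose plasmid carries twenty dioxin responsive elements upstream of firefly luciferase. Treatment lasted 24 h at 37C; ONE-Glo luminescence gauged induction.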

[2] = qHTS assay to identify small molecule that activate the aryl hydrocarbon receptor (AhR) signaling pathway - cell viability counter screen (AID 743086);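 further: HepG2 liver cells carrying the AhR DRE luciferase reporter; series mostly up to about 70 µM; nearly all actives have a fitted effect of over 45% in size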
Procedure, shortened: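 Cytotoxicity counter screen: CellTiter-Fluor signal (30 min, 37 C) in 4000 HepG2 cells/well carrying the DRE-luciferase reporter, following 24 h compound exposure at 37 C.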

[3] = target: Peroxisome proliferator-activated receptor gamma (Homo sapiens) (UniProt P37231); experiment: qHTS assay to identify small molecule agonists of the peroxisome proliferator-activated receptor gamma (PPARg) signaling pathway (AID 743094; active means well fitted activation curve with a large enough effect in the signal ratio in the repeat runs, not every such curve was filed as active; the % refers to the signal ratio)
Procedure, shortened: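 Beta-lactamase FRET fluorescence was the read-out after a 1 h room-temperature substrate step, following 17 h compound treatment at 37C of HEK293H cells expressing a UAS-driven bla reporter responsive to PPARg.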

[4] = qHTS assay to identify small molecule antagonists of the peroxisome proliferator-activated receptor gamma (PPARg) signaling pathway - cell viability counter screen (AID 743194); further: nearly all actives have a fitted effect of over 55% in size
Procedure, shortened: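 Viability was measured as CellTiter-Glo luminescence in GeneBLAzer PPARg UAS-bla HEK293H cells. These cells had been exposed 17 h at 37 C to compounds together with rosiglitazone at 50 nM final, with the beta-lactamase readout taken in the same wells.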

[5] = qHTS assay for small molecule agonists of the antioxidant response element (ARE) signaling pathway (AID 743202; active means well fitted activation curve with a large enough effect in the signal ratio in the repeat runs, not every such curve was filed as active; the % refers to the signal ratio; further: potency means the concentration at half of the fitted maximal effect)
Procedure, shortened: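 An ARE-responsive beta-lactamase gene stably integrated in HepG2 cells serves as reporter. After 5 h plating and 16 h compound incubation at 37 C, fluorescence of the B/G FRET substrate was measured.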

[6] = qHTS assay for small molecule agonists of the antioxidant response element (ARE) signaling pathway - cell viability counter screen (AID 743203; calls by dose curve; further: nearly all actives have a fitted effect of over 55% in size)
Procedure, shortened: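 HepG2 cells carrying ARE-driven beta-lactamase; 2,000 cells/well; 5 hrs plating; compound pinned from DMSO; 16 hrs 37C/5% CO2; CellTiter-Glo added; 30 min RT; luminescence.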

[7] = qHTS assay for small molecule activators of the heat shock response signaling pathway - cell viability counter screen (AID 743209); further: nearly all actives have a fitted effect of over 50% in size
Procedure, shortened: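 Luminescence from CellTiter-Glo, added after the beta-lactamase FRET read, gave the viability signal. Cells were HSE-bla HeLa treated with DMSO-dissolved compounds for 5 h at 37 C following overnight plating.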

[8] = qHTS assay for small molecule activators of the heat shock response signaling pathway (AID 743210; active means well fitted activation curve with a large enough effect in the signal ratio in the repeat runs, with a control signal flat, not every such curve was filed as active; the % refers to the signal ratio;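 further: HeLa cells with beta-lactamase reporter driven by heat shock elements; series mostly up to about 63 µM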)
Procedure, shortened: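 In HSE-bla HeLa cells, 5 h compound incubation (37 C) precedes addition of LiveBLAzer B/G substrate; after 2.5 h at room temperature, fluorescence intensity indicates reporter induction.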

[9] = qHTS assay to identify small molecule agonists of the peroxisome proliferator-activated receptor delta (PPARd) signaling pathway - cell viability counter screen (AID 743211); further: nearly all actives have a fitted effect of over 55% in size
Procedure, shortened: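 Multiplexed format: after the 2 h room-temperature LiveBLAzer B/G FRET step, CellTiter-Glo was added to the same wells. Luminescence after 30 min gave cell viability; compound exposure was 17 h at 37C.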

[10] = target: Peroxisome proliferator-activated receptor delta (Homo sapiens) (UniProt Q03181); experiment: qHTS assay to identify small molecule agonists of the peroxisome proliferator-activated receptor delta (PPARd) signaling pathway (AID 743212; calls by dose curve)
Procedure, shortened: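 HEK293H UAS-bla reporter cells, human PPARd system; compounds delivered in DMSO after 5 h plating, then at 37 C. Beta-lactamase FRET read, 2 h RT substrate step.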

[11] = qHTS assay to identify small molecule antagonists of the peroxisome proliferator-activated receptor delta (PPARd) signaling pathway - cell viability counter screen (AID 743213); further: nearly all actives have a fitted effect of over 50% in size
Procedure, shortened: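 In this counter screen, HEK293H cells carrying a UAS-beta-lactamase reporter are co-treated with test compounds and 300 nM L165041 (final) for 17 h at 37 C; cell viability is quantified by CellTiter-Glo luminescence.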

[12] = target: Peroxisome proliferator-activated receptor delta (Homo sapiens) (UniProt Q03181); experiment: qHTS assay to identify small molecule antagonists of the peroxisome proliferator-activated receptor delta (PPARd) signaling pathway (AID 743215; active means well fitted inhibition curve with a large enough effect in the signal ratio in the repeat runs, not every such curve was filed as active; the % refers to the signal ratio;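 further: cells stimulated with agonist L165041 at 300 nM final during compound exposure; series mostly up to about 62 µM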)
Procedure, shortened: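 Read-out is beta-lactamase FRET fluorescence, measured 2 h after substrate addition at room temperature. Beforehand, UAS-bla HEK293H cells carrying the PPARd reporter were exposed to compounds with L165041 at 300 nM final for 17 h at 37 C.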

[13] = qHTS assay to identify small molecule agonists of the farnesoid-X-receptor (FXR) signaling pathway - cell viability counter screen (AID 743218); further: nearly all actives have a fitted effect of over 45% in size
Procedure, shortened: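 HEK 293T FXR-bla cells; 5 h pre-incubation, 16 h compound exposure at 37 C; LiveBLAzer substrate 2 h RT, then CellTiter-Glo 30 min RT, luminescence.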

[14] = target: Bile acid receptor (Homo sapiens) (UniProt Q96RI1); experiment: qHTS assay to identify small molecule agonists of the farnesoid-X-receptor (FXR) signaling pathway (AID 743220; active means well fitted activation curve with a large enough effect in the signal ratio in the repeat runs, not every such curve was filed as active; the % refers to the signal ratio)
Procedure, shortened: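 Beta-lactamase reporter under UAS control in GeneBLAzer FXR HEK 293T cells (5000/well) measured with LiveBLAzer FRET substrate after 2 h at room temperature. Compound exposure lasted 16 h at 37C.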

[15] = qHTS assay to identify small molecule antagonists of the farnesoid-X-receptor (FXR) signaling pathway - cell viability counter screen (AID 743221; active means well fitted cell-killing curve with a large enough effect in the repeat runs, not every such curve was filed as active; further: nearly all actives have a fitted effect of over 50% in size)
Procedure, shortened: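 CellTiter-Glo, 30 min RT, luminescence; same wells as the LiveBLAzer FRET read. Cells: FXR-UAS-bla HEK 293T. Treatment: compound with chenodeoxycholic acid 50 uM final, 16 h at 37 C.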

[16] = target: Vitamin D3 receptor (Homo sapiens) (UniProt P11473); experiment: qHTS assay to identify small molecule agonists of the vitamin D receptor (VDR) signaling pathway (AID 743222; calls by dose curve)
Procedure, shortened: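 VDR-bla cells, 2,000/well; 4 h preincubation 37C; cpd (DMSO) 16 h; LiveBLAzer B/G substrate 2 h RT; fluorescence intensity read.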

[17] = target: Vitamin D3 receptor (Homo sapiens) (UniProt P11473); experiment: qHTS assay to identify small molecule antagonists of the vitamin D receptor (VDR) signaling pathway (AID 743223; active means well fitted inhibition curve with a large enough effect in the signal ratio in the repeat runs, not every such curve was filed as active; the % refers to the signal ratio)
Procedure, shortened: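 After VDR-bla cells are plated and left 4 h at 37C, DMSO-dissolved compounds and 3 nM (final) calcitriol agonist are added. Incubation continues 16 h at 37C; FRET beta-lactamase substrate then develops 2 h at room temperature.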

[18] = qHTS assay to identify small molecule agonists of the vitamin D receptor (VDR) signaling pathway - cell viability counter screen (AID 743224); further: series mostly up to about 63 µM; nearly all actives have a fitted effect of over 50% in size
Procedure, shortened: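 Luminescence from CellTiter-Glo, read after 30 min at room temperature, reports viability of VDR-bla cells treated with compounds for 16 h at 37C in the wells used for the beta-lactamase FRET read.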

[19] = target: Bile acid receptor (Homo sapiens) (UniProt Q96RI1); experiment: qHTS assay to identify small molecule antagonists of the farnesoid-X-receptor (FXR) signaling pathway (AID 743217; active means well fitted inhibition curve with a large enough effect in the signal ratio in the repeat runs, not every such curve was filed as active; the % refers to the signal ratio)
Procedure, shortened: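 HEK 293T FXR-UAS-bla, 5000 cells/well; compound + CDCA 50 uM final; 16 h, 37 °C; B/G FRET substrate 2 h RT; fluorescence.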

[20] = target: Peroxisome proliferator-activated receptor gamma (Homo sapiens) (UniProt P37231); experiment: qHTS assay to identify small molecule antagonists of the peroxisome proliferator-activated receptor gamma (PPARg) signaling pathway (AID 743191; calls by dose curve; further: series mostly up to about 63 µM; nearly all actives have a fitted effect of over 30% in size)
Procedure, shortened: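 Beta-lactamase reporter under UAS control in HEK293H PPARg-bla cells; compound treatment 17 h at 37C. Read-out: fluorescence intensity after 1 h room-temperature incubation with LiveBLAzer B/G FRET substrate.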

Vitamin D3 receptor (Homo sapiens), sequence (P11473 whole entry, looked up): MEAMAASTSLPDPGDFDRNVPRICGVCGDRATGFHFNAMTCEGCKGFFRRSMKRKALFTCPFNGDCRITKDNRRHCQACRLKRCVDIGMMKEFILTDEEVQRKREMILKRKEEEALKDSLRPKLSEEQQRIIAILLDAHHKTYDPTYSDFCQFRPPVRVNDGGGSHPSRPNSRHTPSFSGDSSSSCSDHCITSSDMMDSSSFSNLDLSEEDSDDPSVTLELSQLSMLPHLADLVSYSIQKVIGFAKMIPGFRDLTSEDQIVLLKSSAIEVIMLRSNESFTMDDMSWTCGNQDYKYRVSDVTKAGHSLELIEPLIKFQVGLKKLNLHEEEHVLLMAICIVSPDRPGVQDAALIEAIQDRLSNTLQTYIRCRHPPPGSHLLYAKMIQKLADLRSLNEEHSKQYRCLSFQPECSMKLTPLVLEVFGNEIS
Bile acid receptor (Homo sapiens), sequence (Q96RI1 whole entry, looked up): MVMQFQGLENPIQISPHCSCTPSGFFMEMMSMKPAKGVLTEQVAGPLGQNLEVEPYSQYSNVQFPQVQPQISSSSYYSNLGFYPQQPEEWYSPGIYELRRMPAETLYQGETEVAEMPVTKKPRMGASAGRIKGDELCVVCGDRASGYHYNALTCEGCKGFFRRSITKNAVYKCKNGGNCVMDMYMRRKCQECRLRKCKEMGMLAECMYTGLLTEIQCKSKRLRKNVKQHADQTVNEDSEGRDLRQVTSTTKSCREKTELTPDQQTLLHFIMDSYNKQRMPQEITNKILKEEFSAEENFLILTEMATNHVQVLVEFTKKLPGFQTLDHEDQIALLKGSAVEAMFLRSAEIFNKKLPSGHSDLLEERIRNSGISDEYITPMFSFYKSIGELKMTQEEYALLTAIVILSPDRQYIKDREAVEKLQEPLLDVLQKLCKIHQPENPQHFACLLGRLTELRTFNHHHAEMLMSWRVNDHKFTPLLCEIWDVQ
Aryl hydrocarbon receptor (Homo sapiens), sequence (P35869 whole entry, looked up): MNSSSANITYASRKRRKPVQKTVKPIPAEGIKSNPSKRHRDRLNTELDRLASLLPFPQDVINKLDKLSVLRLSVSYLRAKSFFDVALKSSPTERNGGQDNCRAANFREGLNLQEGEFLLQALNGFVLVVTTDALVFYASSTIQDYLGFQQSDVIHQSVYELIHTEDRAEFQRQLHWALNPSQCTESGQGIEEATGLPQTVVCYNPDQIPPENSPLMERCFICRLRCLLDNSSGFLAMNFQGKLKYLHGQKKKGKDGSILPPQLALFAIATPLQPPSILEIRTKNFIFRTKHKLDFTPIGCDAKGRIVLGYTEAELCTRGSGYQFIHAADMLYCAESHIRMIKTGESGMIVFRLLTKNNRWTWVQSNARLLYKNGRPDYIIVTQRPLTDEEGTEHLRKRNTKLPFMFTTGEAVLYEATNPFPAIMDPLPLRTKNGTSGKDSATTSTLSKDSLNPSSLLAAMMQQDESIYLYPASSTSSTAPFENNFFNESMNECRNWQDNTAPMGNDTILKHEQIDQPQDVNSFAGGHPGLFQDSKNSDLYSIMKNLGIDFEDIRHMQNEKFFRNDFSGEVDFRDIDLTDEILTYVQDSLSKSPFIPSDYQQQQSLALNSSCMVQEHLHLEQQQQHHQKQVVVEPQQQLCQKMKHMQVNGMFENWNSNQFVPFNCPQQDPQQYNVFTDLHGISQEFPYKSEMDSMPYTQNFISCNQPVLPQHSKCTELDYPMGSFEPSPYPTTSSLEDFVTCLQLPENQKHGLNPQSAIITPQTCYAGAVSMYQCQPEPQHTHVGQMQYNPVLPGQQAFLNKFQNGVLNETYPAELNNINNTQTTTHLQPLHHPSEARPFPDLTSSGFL
Peroxisome proliferator-activated receptor delta (Homo sapiens), sequence (Q03181 whole entry, looked up): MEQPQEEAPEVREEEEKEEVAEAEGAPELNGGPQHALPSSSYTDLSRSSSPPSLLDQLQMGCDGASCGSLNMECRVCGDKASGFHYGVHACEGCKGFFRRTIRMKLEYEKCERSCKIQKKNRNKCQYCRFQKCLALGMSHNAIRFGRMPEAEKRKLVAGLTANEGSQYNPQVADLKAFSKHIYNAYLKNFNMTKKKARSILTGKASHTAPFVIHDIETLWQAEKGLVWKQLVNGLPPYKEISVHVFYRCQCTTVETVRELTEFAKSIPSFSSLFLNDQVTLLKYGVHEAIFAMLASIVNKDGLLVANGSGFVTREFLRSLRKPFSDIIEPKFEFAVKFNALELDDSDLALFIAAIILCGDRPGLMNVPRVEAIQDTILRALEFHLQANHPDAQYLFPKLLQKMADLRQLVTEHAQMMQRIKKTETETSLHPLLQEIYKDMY
Peroxisome proliferator-activated receptor gamma (Homo sapiens), sequence (P37231 whole entry, looked up): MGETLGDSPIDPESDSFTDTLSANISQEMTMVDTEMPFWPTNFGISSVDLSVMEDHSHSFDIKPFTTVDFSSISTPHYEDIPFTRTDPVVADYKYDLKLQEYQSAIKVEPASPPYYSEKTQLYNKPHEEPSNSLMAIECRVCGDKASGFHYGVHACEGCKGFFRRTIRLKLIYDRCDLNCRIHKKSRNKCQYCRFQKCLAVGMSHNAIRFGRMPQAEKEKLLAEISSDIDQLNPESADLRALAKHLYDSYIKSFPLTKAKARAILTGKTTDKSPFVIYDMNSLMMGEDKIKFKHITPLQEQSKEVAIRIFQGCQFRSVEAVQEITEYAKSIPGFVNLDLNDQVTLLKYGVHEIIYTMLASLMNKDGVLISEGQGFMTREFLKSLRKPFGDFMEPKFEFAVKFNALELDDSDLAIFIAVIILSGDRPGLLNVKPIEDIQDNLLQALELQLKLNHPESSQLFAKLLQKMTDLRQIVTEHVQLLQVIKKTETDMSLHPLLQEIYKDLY

Compound	Potency [1]	outcome [2]	Potency [3]	Potency [4]	Potency [5]	Potency [6]	outcome [7]	Potency [8]	Potency [9]	outcome [10]	Potency [11]	outcome [12]	Potency [13]	outcome [14]	outcome [15]	outcome [16]	outcome [17]	Potency [18]	outcome [19]	Potency [20]
FC(F)(F)C(F)(F)C(F)(F)C(F)(F)C(F)(F)C(F)(F)C(F)(F)C(F)(F)Br	inactive	inactive	inactive	inactive	inactive	inactive	inactive	inactive	inactive	inactive	inactive	inactive	inactive	inactive	inactive	inactive	inactive	inactive		
COc1cc(N)c(Cl)cc1C(=O)NC1CCN(Cc2ccccc2)CC1	inactive	inactive	inactive	inactive	inactive	inactive	inactive	inactive	inactive	inactive	inactive	inactive	inactive	inactive	inactive		inactive	inactive	inactive	
O=C(O)[C@@H]1CSCN1	inactive	inactive	inactive	inactive	inactive	inactive	inactive	inactive	inactive	inactive	inactive	inactive	inactive		inactive	inactive	inactive	inactive		
Cc1ncc(CO)c(CN)c1O	inactive	inactive	inactive	inactive		inactive	inactive	inactive	inactive		inactive		inactive		inactive			inactive		inactive
CCCCCCCCCC/C=C/C#N	inactive	inactive	inactive	inactive		inactive	inactive		inactive	inactive	inactive	inactive	inactive	inactive	inactive	inactive	inactive		inactive	inactive
CC1(C)O[C@@H]2C[C@H]3[C@@H]4CCC5=CC(=O)CC[C@]5(C)[C@@]4(F)[C@@H](O)C[C@]3(C)[C@]2(C(=O)CCl)O1	inactive	inactive	inactive	inactive		inactive	inactive		inactive		inactive				inactive	inactive		inactive	inactive	inactive
O=C(O)C(=O)Cc1c[nH]c2ccccc12	6.11 µM (active)	inactive	inactive	inactive	27.3 µM (active)	inactive	inactive	inactive	inactive	inactive	inactive	inactive	inactive		inactive	inactive		inactive		
C=C(C)C(=O)OCCOP(=O)(O)O	inactive	inactive	inactive	inactive	inactive				inactive	inactive	inactive	inactive	inactive		inactive			inactive		inactive
O=C1N(c2ccccc2)c2ccccc2C1(Cc1ccncc1)Cc1ccncc1	inactive	inactive	inactive	inactive		inactive	inactive		inactive	inactive					inactive			inactive		inactive
C[C@]12C(=O)OC(=O)[C@H]1[C@H]1C=C[C@@H]2C1	inactive	inactive	inactive	inactive	inactive		inactive		inactive				inactive		inactive	inactive	inactive	inactive		inactive
Cc1nnc(SCC2=C(C(=O)O)N3C(=O)[C@@H](NC(=O)Cn4cnnn4)[C@H]3SC2)s1	inactive	inactive	inactive	inactive		inactive	inactive	inactive	inactive	inactive	inactive	inactive	inactive		inactive					inactive
CCCCc1ccc2nc(NC(=O)OC)[nH]c2c1	1.01 µM (active)	inactive	inactive	inactive		inactive	inactive				inactive		inactive	inactive	inactive	inactive		inactive		inactive
CCCCC(CC)COC(=O)COc1cc(Cl)c(Cl)cc1Cl (stereo not drawn)	inactive	inactive	inactive	inactive	inactive	inactive	inactive	inactive	inactive	inactive	inactive	inactive	inactive	inactive	inactive			inactive	inactive	
CCC(=O)O[C@]1(C(=O)SCF)[C@H](C)C[C@H]2[C@@H]3C[C@H](F)C4=CC(=O)C=C[C@]4(C)[C@@]3(F)[C@@H](O)C[C@@]21C	inactive	inactive	inactive	inactive	inactive			inactive	inactive			inactive	inactive		inactive	inactive		inactive		inactive
CCN(CC)CCNC(=O)COc1ccc(Cl)cc1	inactive	inactive	inactive	inactive	inactive		inactive	inactive	inactive	inactive	inactive		inactive		inactive			inactive		inactive
O=S(=O)(O)C(F)(F)F	inactive	inactive	inactive	inactive		inactive	inactive	inactive	inactive	inactive	inactive		inactive		inactive	inactive	inactive			inactive
CC1=CC(=O)CC(C)(C)C1=O	inactive	inactive	inactive	inactive		inactive	inactive	inactive	inactive	inactive	inactive		inactive		inactive	inactive	inactive	inactive		inactive
CC(C)S	inactive	inactive	inactive	inactive		inactive	inactive	inactive	inactive	inactive	inactive	inactive	inactive		inactive	inactive		inactive		inactive
CC(CNC1CCCCC1)OC(=O)c1ccccc1 (stereo not drawn)	inactive	inactive	inactive	inactive	inactive	inactive	inactive	inactive	inactive	inactive	inactive	inactive	inactive	inactive	inactive			inactive		
